From PubChem BioAssay
CYP2C9 activ: human CYP2C9 activators, primary screen, biochemical, luminescence | recombinant CYP2C9, luciferin-H conversion; active compounds read high; factor 1 = untreated enzyme, 0 = blocked | activation factor at 5 µM | 1.4% of 96,000 active | Cytochrome P450 2C9 (Homo sapiens), P11712 | AID 1024, 2008;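 active = activation factor of 2 or more for CYP2C9 at a 5 µM dose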;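 also: 0 = sulfaphenazole-blocked wells and 1 = vehicle-only wells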
Cav32 inh: Cav3.2 calcium influx blockers – cell-based, Fluo-4 calcium fluorescence, FDSS, MLSMR library, primary screen; Voltage-dependent T-type calcium channel subunit alpha-1H (Homo sapiens), O95180; Cav3.2-expressing cells; active compounds read low; B-score at 10 µM; 4% of 100,000 active;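 active = single-dose well whose peak fluorescence ratio is a statistical outlier from its plate by either plate-standardised score or position-corrected B-score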
CYP2C19 act: human CYP2C19 activators, primary screen, biochemical, luminescence; 96,000 tested, under 10 active; recombinant CYP2C19, luciferin-H EGE luminescence; active compounds read high; 0 = fully inhibited enzyme, 1 = untreated enzyme; Cytochrome P450 2C19 (Homo sapiens), P33261; activation factor at 5 µM;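 active = activation factor of at least 2 at 5 µM in the primary screen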;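 also: 0 = wells with 2.5 mM tranylcypromine and 1 = vehicle-only wells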
CYP2C19 inhib: blockers of cytochrome P450 2C19 activity – biochemical, luminescence, ADME assay, primary screen; P33261; CYP2C19 Supersomes, luciferin-H EGE luminescence, 30 min; inhibition, % at 5 µM; 21% of 96,000 active;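 active = CYP2C19 inhibition above a set limit at 5 µM in the primary screen, cut at about 50% in these data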;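 also: plate controls were negative control wells for no effect and 2.5 mM tranylcypromine positive control for full effect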
CYP2C9 inh: blockers of cytochrome P450 2C9 activity – biochemical, luminescence, ADME assay, primary screen; inhibition, % at 5 µM; AID 777, 2007; 20% of 96,000 active; CYP2C9 Supersomes, luciferin-H conversion;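 active = blocking of liver enzyme CYP2C9 beyond about 50% at 5 µM, limit read from the data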
Starred values were filed as active, the others as inactive; x = no result given. Most compounds without a hit are left out; they make up all but 27% or so of the library.

SMILES	CYP2C9 activ	Cav32 inh	CYP2C19 act	CYP2C19 inhib	CYP2C9 inh
COc1cc(NC(=O)CC2NCCNC2=O)cc(OC)c1 (stereo not drawn)	1	-3.66	1.1	-11.3	-1.6
Cc1cccc2c(SCC(=O)NCC3CCCO3)nc(-c3ccc(F)cc3)nc12 (stereo not drawn)	0.5	-0.707	0.5	51.5*	48.1
CCOC(=O)c1cc2sccc2n1CC(=O)N1CCCc2ccccc21	0.1	-3.85*	0	98.4*	93.8*
CC1CCc2nn(CC(=O)NCCN3CCCCC3C)cc2C1 (stereo not drawn)	1	0.678	0.9	9.8	-0.7
CC1(C)N=C(c2ccc(Cl)cc2)C(=O)N1	0.7	0.515	0.1	87.4*	34.5
CCSC(C)CC1C/C(=N/O)c2c(CC)noc2C1 (stereo not drawn)	0.1	-0.0649	0.1	90.0*	93.5*
Cc1cccc(C)c1OCC(=O)OCC(=O)c1ccc2c(c1)NC(=O)CO2	0.7	-0.0407	0.9	6.6	32.4
CCCCCOc1ccc(Cl)cc1CN1CCOCC1	0.5	-0.31	0.1	90.5*	54.2*
COc1ccc(S(=O)(=O)NCCSCc2ccco2)cc1Cl	2.1*	-5.96*	0.1	94.8*	-105.9
O=C(O)c1ccc2c(c1)C(c1ccccc1)OC2=O (stereo not drawn)	0.8	0.31	1.1	-5.9	18.1
Cc1cc(C#N)c(C)n1-c1cc(C(F)(F)F)ccc1N1CCOCC1	0.7	-2.24	0	99.4*	25.9
Oc1c(C(Nc2ccccn2)c2ccccn2)ccc2cccnc12 (stereo not drawn)	0.3	x	0.5	48.0	67.0*
C=CCn1cc(C(=O)NCc2ccco2)c(=O)c2cc(S(=O)(=O)N3CCCCCC3)ccc21	0.1	-4.86*	0.6	44.1	88.7*
CCOC(=O)C1=C(C)NC(=O)NC1c1cccc(O)c1 (stereo not drawn)	0.9	-0.0219	1	3.3	5.7
O=C(CCc1ccc(S(=O)(=O)N2CCOCC2)cc1)Nc1nc(COc2ccccc2)cs1	0.2	x	1	-0.4	85.0*
O=C(Nc1cccc(-c2cn3cccnc3n2)c1)c1ccco1	0.8	-0.204	0.9	5.5	23.0
COc1ccc(C(=O)c2c[nH]c3ccccc23)cc1	0.6	-0.156	0.6	40.7	42.4
N#Cc1cccc(C(c2nnnn2C2CCCC2)N2CCCCCC2)c1 (stereo not drawn)	0.7	-4.24	0.7	28.6	34.5
CN1/C(=C\C(=O)COC(=O)CN2C(=O)C3CC=CCC3C2=O)C(C)(C)c2ccccc21 (stereo not drawn)	0.8	0.506	0.8	19.3	17.3
CCN(CC)c1ccc(CC(=O)NC(C)Cc2ccccc2)cc1 (stereo not drawn)	0.4	-1.81	0.2	81.7*	60.4*
C#Cc1ccc([C@@H]2C=C(C(=O)N3CCN(Cc4ccc5c(c4)OCO5)CC3)O[C@H](OCC)[C@H]2CCCO)cc1	x	-1.78	x	x	x
O=C(Cn1nc(Cc2cccnc2)c2ccccc2c1=O)NCc1ccc(F)cc1	0.2	0.0897	0.4	58.3*	82.9*
Cc1nc(Sc2ccccc2)c(C#N)cc1-c1ccccc1	0.3	-0.928	0.4	58.4*	70.4*
CCOC(=O)c1c(NC(=O)c2cccs2)sc(C)c1CC	1	x	0.6	44.1	4.2
COc1ccc(NC(=O)CC2C(=O)N(CCc3ccccc3)C(=S)N2Cc2cccnc2)cc1 (stereo not drawn)	0.1	-3.2	0.1	89.5*	91.7*
SMILES	CYP2C9 activ	Cav32 inh	CYP2C19 act	CYP2C19 inhib	CYP2C9 inh
O=S(=O)(/C=C/c1ccccc1)Nc1ccc2c(c1)OCO2	0.1	-7.42*	0	99.8*	87.2*
O=C(O)c1cccc(NC(=S)NC(=O)C(c2ccccc2)c2ccccc2)c1	0.2	-0.98	1	-3.7	81.6*
NS(=O)(=O)c1cccc(NC(=O)Cn2cnc3ccccc3c2=O)c1	0.6	0.526	1	2.8	39.4
Cc1ccc(S(=O)(=O)NC(=NCC(=O)O)c2ccc(F)cc2)cc1	1	0.772	1.1	-14.6	-4.8
CCCCN(C(=O)NC(=O)Nc1c(C)cc(C)cc1C)S(C)(=O)=O	0.7	-0.244	0.6	36.9	25.1
CCOC(=O)N1CCN(C(=O)c2cn(C)c(=O)c3c2c2ccccc2n3C)CC1	1	-0.00963	1.1	-9.9	2.1
Cc1cnn(C(=S)NCC2CCCO2)c1 (stereo not drawn)	1	-0.187	0.4	55.7*	0.4
CC[C@H](C)[C@H](NC(=O)c1ccc(Cl)cc1)C(=O)OCC(=O)c1ccc2c(c1)NC(=O)CO2	0.4	0.737	0.5	45.9	55.7*
COCCCn1c(SCC(=O)NCc2ccccc2)nc2ccccc2c1=O	x	-0.32	x	x	x
N#Cc1nc(Cc2ccccc2)oc1NCc1ccccc1	x	-5.41*	x	x	x
Fc1ccc(NCc2cn3ccccc3n2)cc1	0.7	-0.403	0.2	84.3*	29.4
Brc1ccc2nc(CSc3ncn[nH]3)cn2c1	1.1	-0.116	0.5	52.3*	-9.7
CCC(=O)N1CCc2cc(Br)cc(S(=O)(=O)N3CCCCCC3)c21	x	-0.87	x	x	x
CC(=O)Nc1cc(C(=O)N2CCCC2)ccc1Sc1ccc(Cl)cc1	0.9	-0.514	0.7	29.2	8.9
Cc1ccc2c(c1)N(Cc1ccc3c(c1)OCO3)C(=O)C(C)O2 (stereo not drawn)	0.7	-2.3	0.4	60.9*	33.3
O=C(NC(c1ccccc1)c1ccccc1)c1ccc(S(=O)(=O)C(F)F)cc1	0.8	0.111	1.1	-8.3	20.4
CCOC(=O)C1=C(C)N(C)C(=O)C1CC(=O)O (stereo not drawn)	1.1	0.569	1.1	-10.0	-11.4
CC(=O)C1=C(C)NC(=O)NC1c1ccccc1 (stereo not drawn)	1.3	0.066	1	-2.7	-29.8
Cc1cc(SCCC(=O)O)nc2ccccc12	1.2	-0.00255	1.2	-17.1	-24.9
Cc1onc(-c2c(Cl)cccc2Cl)c1C(=O)Nc1ccc2c(c1)OCO2	0.2	-1.49	0.6	40.2	81.4*
Cc1oc(-c2ccccc2Cl)nc1CSCC(=O)N1CCCC1	0.8	-0.403	0.1	93.0*	17.3
Cc1cc(C)c2nc(N3CCC(C(=O)N4CCN(C(=O)c5ccco5)CC4)CC3)sc2c1	0.5	-0.452	0.5	52.1*	51.9*
COCCCNC(=O)c1ccccc1SC	1.3	0.714	1.1	-14.9	-33.4
O=C(Oc1ccc(-c2cnc3ccccc3n2)cc1)c1ccco1	0.9	0.826	0.7	33.1	10.1
COc1ccc(CN(C)c2ncnc(N)n2)cc1	0.9	0.0593	0.2	78.1*	10.8
CCCCSc1nc(C)c(C(C)=O)cc1C#N	0.7	-0.00256	0.7	34.6	29.1
